This is an account of results in PubChem BioAssay (NCATS).

Test [1] addresses Catechol O-methyltransferase (Homo sapiens) (UniProt P21964). Nature of the test: Confirmatory Screen for Target Class Profiling of Small Molecule Inhibitors of Methyltransferases (AID 1745852). As to activity change, negative = inhibition: % is scaled to controls: 0 for no effect and ±100 for the full control effect. Particulars: MTase-Glo luminescence, SAH detection, recombinant enzyme; measured here: COMT max response; stronger effect = lower value.
Test [2] has as its target Guanidinoacetate N-methyltransferase (Homo sapiens) (UniProt Q14353). The test is described as above. Particulars: MTase-Glo luminescence, SAH detection, recombinant enzyme; activity change, negative = inhibition: at 57.3 µM (top of the series).

Active and inactive are the calls of the source. Calls follow the shape of the full dose curve.
Potency is read from the fitted curve at half-maximal effect.

Chain of Catechol O-methyltransferase (Homo sapiens) (P21964 whole entry, looked up): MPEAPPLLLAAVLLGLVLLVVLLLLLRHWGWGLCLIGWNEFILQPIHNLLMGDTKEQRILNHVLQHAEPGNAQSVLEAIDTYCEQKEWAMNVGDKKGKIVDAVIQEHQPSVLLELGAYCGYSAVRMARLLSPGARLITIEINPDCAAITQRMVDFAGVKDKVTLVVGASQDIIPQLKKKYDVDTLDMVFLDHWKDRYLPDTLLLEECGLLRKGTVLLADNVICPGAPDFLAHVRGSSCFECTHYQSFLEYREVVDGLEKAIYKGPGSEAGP

As for `CCN(CC)CCCCCCCCOC(=O)c1cc(OC)c(OC)c(OC)c1`, the activity in test [1] came out at 8.45%. In addition, in test [2], the activity change, negative = inhibition came out at 4.66%.

Regarding `N#C/C(=C\c1ccc(O)c(O)c1)C(=O)NCCc1ccccc1`, the activity in test [1] came out at 85.9%. Further, the Potency in test [2] is 0.432 µM (active).

For `CC1CCN=C(N)S1` (stereo not given), the activity in test [1] worked out at 4.68%. In addition, the activity change, negative = inhibition in test [2] amounted to 0.929%.

For `COc1cc(/C=C(\C#N)C(=O)c2ccc(O)c(O)c2)cc(I)c1O`, the activity in test [1] turned out to be 13.9%. Also, the Potency in test [2] is 24.3 µM (active).

`N=C(N)SCCc1cnc[nH]1`: the activity in test [1] is -3.06%. In addition, the activity change, negative = inhibition in test [2] was -1.52%.

For the molecule `Nc1ccc2c3c(cccc13)C(=O)NC2=O`, the activity in test [1] was 1.42%. The activity change, negative = inhibition in test [2] was determined as 4.2%.

Take `O=C(O)C1=CC(=C(c2ccc(O)c(C(=O)O)c2)c2ccc(O)c(C(=O)O)c2)C=CC1=O`: the activity in test [1] is -24.2%. Further, the Potency in test [2] is 24.3 µM (active).

With `Oc1cc(O)c2c(c1)O[C@H](c1ccc(O)c(O)c1)[C@@H](O)C2`, the activity in test [1] was found to be 171%. Also, the activity change, negative = inhibition in test [2] was 4.5%.

On to `CN(C)C(=O)/N=N/C(=O)N(C)C`, for which the activity in test [1] was -3.94%. In addition, in test [2], the activity change, negative = inhibition was determined as 0.919%.

Consider `CCCc1c(-c2ccc(O)cc2)nn(-c2ccc(O)cc2)c1-c1ccc(O)cc1`, for which the activity in test [1] is -7.84%. For the same molecule, the Potency in test [2] is 43.2 µM (active).

`NS(=O)(=O)c1cccc2c1c([N+](=O)[O-])cc1nc(O)c(O)nc12`: the activity in test [1] is -92.9%. Further, the activity change, negative = inhibition in test [2] was found to be 0.0632%.

In the case of `Fc1ccc(CN(C2=NCCN2)c2c(Cl)cccc2Cl)cc1`, the activity in test [1] was -2.41%. The activity change, negative = inhibition in test [2] came to 6.96%.

As for `C=CCN1CCc2c(cc(O)c(O)c2Br)[C@@H](c2ccccc2)C1`, the activity in test [1] was 62%. In addition, the activity change, negative = inhibition in test [2] stood at 5.44%.

With `CC(O)C(O)[C@H]1CNc2nc(N)[nH]c(=O)c2N1` (stereo not given in full), the activity in test [1] was -9.57%. In addition, the activity change, negative = inhibition in test [2] was 4.12%.

`CNCCc1cnc(CCC(c2ccccc2)c2ccccc2)[nH]1`: the activity in test [1] was -11%. The activity change, negative = inhibition in test [2] turned out to be 3.35%.
